Records with an inconclusive call do not appear. The source made the active and inactive calls. The call rests on the fitted dose curve; in most records, active means well fitted curve in the direction sought with a large enough effect; inconclusive means small, poorly fitted or top-dose-only effect, or another doubt; inactive means no such curve, though single readings can be large; an effect the other way counts as inactive or inconclusive.
Experiments:
HEK293T = experiment: qHTS assay to identify novel small-molecules to repurpose for Merkel cell carcinoma treatment (AID 1296009); details: MCC and control cell lines, CellTiter-Glo viability, 72 h; series mostly up to 44.8 µM; further: nearly all actives have a fitted effect of over 60% in size
In short: (§1)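 Cells were incubated with compound for 72 hr at 37 degree celsius before CellTiter-Glo addition. Luminescence was normalized with no-cell wells as full cytotoxicity and DMSO as baseline.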

NIH3T3 = experiment: as above; details: MCC and control cell lines, CellTiter-Glo viability, 72 h; at 44.8 µM (top of the series) unless noted
In short: as §1

C33A = experiment: Primary qHTS to identify gynecologic anti-cancer compounds using libraries of approved drugs and bioactive compounds (AID 1345084); details: Gynecologic cancer cell panel viability, ATPlite luminescence, 48 h; series mostly up to 57.5 µM; further: on the % scale 0 is the no-effect control and ±100 the full control effect; nearly all actives have a fitted effect of over 55% in size
In short: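 Five-point cytotoxicity, 48 h drug exposure at 37 C, 5% CO2, on cells seeded 16 h beforehand. ATP content read by ATPlite luminescence.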

CC(=O)OC1C(O)CC(O[C@@H]2O[C@H](CO)[C@@H](O)[C@H](O)[C@H]2O)C2CCC3C(=O)OC(c4ccoc4)CC3(C)C21 (stereo partly specified)
inactive: Potency (HEK293T) | outcome (NIH3T3) inactive [at 17.4 µM] | Potency (C33A)

N#CCc1ccc(O)cc1O[C@@H]1O[C@H](CO)[C@@H](O)[C@H](O)[C@H]1O
inactive: Potency (HEK293T) | outcome (NIH3T3) | Potency (C33A)

Nc1nonc1C(=Nc1ccc(F)c(Cl)c1)NO
inactive: Potency (HEK293T) | outcome (NIH3T3) | Potency (C33A)

CC(=O)OC[C@]1(O)[C@H]2[C@H](OC(=O)CC(C)C)OC=C(CO[C@@H]3O[C@H](CO)[C@@H](O)[C@H](O)[C@H]3O)[C@H]2C[C@@H]1O
inactive: Potency (HEK293T) | outcome (NIH3T3) inactive [at 17.4 µM] | Potency (C33A)

Cc1cc(C)c(S(=O)(=O)N(Cc2ccc(-c3cccc(S(C)(=O)=O)c3)cc2)Cc2ccc(C(F)(F)F)o2)c(C)c1
inactive: Potency (HEK293T) | outcome (NIH3T3) | Potency (C33A)

C[C@H]1[C@H](C)CC[C@]2(C(=O)O)CC[C@]3(C(=O)O)C(=CCC4[C@@]5(C)CC[C@H](O[C@@H]6O[C@H](C)[C@@H](O)[C@H](O)[C@H]6O)C(C)(C)C5CC[C@]43C)[C@H]12 (stereo partly specified)
inactive: Potency (HEK293T) | outcome (NIH3T3) inactive [at 17.4 µM] | Potency (C33A)

C[C@@H]1O[C@@H](O[C@H]2[C@H](OC(=O)C34CCC5(C)C(=CCC6C7(C)CC(O)C(O[C@@H]8O[C@H](C(=O)O)[C@@H](O)[C@H](O)[C@H]8O)C(C)(C(=O)O)C7CCC65C)C3CC(C)(C)CC4O)O[C@H](C)[C@@H](O)[C@@H]2O)[C@H](O)[C@@H](O[C@@H]2OC[C@](O)(CO)[C@H]2O[C@@H]2O[C@H](CO)[C@@H](O)[C@H](O)[C@H]2O)[C@H]1O (stereo partly specified)
inactive: outcome (HEK293T) inactive [at 9.27 µM] | outcome (NIH3T3) inactive [at 9.27 µM] | activity change, negative = cytotoxicity (C33A) -3.41% [at 6.55 µM]

Reference: PubChem BioAssay (NCATS)
